Among all 69,000 compounds or so, about 8,600 (12%) showed an effect of 50% or more. Only a selection was taken, and strong results are over-represented in it overall.

The subject of the assay is Plasmodium berghei. Kind of assay: Screen against P. berghei liver stage (PbLuc), transformed with Luciferase, at 10uM. Format: functional, HepG2. The following applies: tested at 10 uM.
Take `Cc1nnc(Cn2cc(I)cc(C)c2=O)o1`: the INHIBITION is reported as 22.5%. Then `Cc1cnn(CC2CN(c3ccc(C#N)cn3)CCO2)c1` (stereo not given), with 21%. Next, `Cc1nc2c(NC(CC(C)(C)C)c3cccnc3)ncnc2o1` (stereo not given): 34.4%; `O=C1CCCN1CCCN1CCCC1Cn1cccn1` (stereo not given): 24.6%; `Cc1noc(C)c1CN(C)C(=O)c1nc(N2CCCC2)ncc1Cl`: 61.9%.

For `COCCN1CC(C(=O)N(CCN(C)C)Cc2ccc(C)s2)CC1=O` (stereo not given), the INHIBITION worked out at 38.3%. Next, `O=C(CSCC1CC1)N1CCCN(Cc2ccc(F)cc2)CC1`: 23.9%; `O=C(NCCC1=CCCCC1)NCc1nnc2n1CCC2`: 40.3%. Next, `COc1ccc(CC2CN(Cc3cncn3C)CCO2)cc1` (stereo not given): 47.1%; `Cc1c(C(=O)N2CCC2)nnn1-c1ccc2ncccc2c1`: -24.8%. In the case of `CNC(=O)[C@@]12CCO[C@@H]1CCN(S(=O)(=O)c1ccccc1F)C2`, the INHIBITION was 52%. On to `CCC(c1ccccc1)N1CCN(C(=O)c2cc(C(N)=O)c[nH]2)CC1` (stereo not given), for which the INHIBITION was -23.1%.

With `COc1ncccc1CNC1CCc2c(ccc(=O)n2C)C1` (stereo not given), the INHIBITION is recorded as 60.2%. Next, `CCOc1ccccc1C1CCCN1` (stereo not given): 15.8%; `CC(C)c1nn(C)c(N(C)C)c1CNCc1ccccc1CO`: -9.05%. Consider `CCCN1CCC2(CC1)COc1ccccc1S(=O)(=O)N(CC1CC1)C2`, for which the INHIBITION was -17.1%. On to `CCN(C)c1nccc(N2CCN[C@H]3CS(=O)(=O)C[C@H]32)n1`, for which the INHIBITION was found to be 40.9%. Then `O=C1NC2(CCN(Cc3ccc(F)cc3)CC2)CC1c1ccncc1` (stereo not given), with 35.4%; and `CCN1CCN(Cc2nc(CC(C)C)no2)CC1`, with 16.45%; and `COC(=O)CN1CC2(CCNCC2)COc2ccccc2S1(=O)=O`, with 27.6%. Regarding `COC(C(=O)N1CCN(Cc2noc(C)n2)CC1)c1ccccc1` (stereo not given), the INHIBITION stood at 53.8%.

With `Cc1nc(CNC(=O)Nc2cc(F)ccc2N2CCN(C)CC2)no1`, the INHIBITION was 52.7%. With `COc1cc(N2CCC[C@]3(C(=O)O)CN(C(C)C)C[C@@H]3C2)ncn1`, the INHIBITION is given as 26.5%. For the compound `Cn1ccnc1CN1CCN(CC(O)c2cc(F)ccc2F)CC1` (stereo not given), the INHIBITION is 21.5%. On to `Cc1ccc(CN2CC[C@H]3OCC[C@@H](C(=O)N4CCCCO4)[C@@H]3C2)o1`, for which the INHIBITION was 61.5%.

For `Cc1noc(C)c1C(=O)N1CCCN(C)c2ccc(Cl)cc21`, the INHIBITION is reported as 19.7%. Next, `CC(C)NC(=O)c1nnn(-c2ccc(F)cc2)c1C1CC1`: -38.2%; `CCC(=O)NCC(=O)NCC1(O)CCC(C(C)(C)C)CC1` (stereo not given): 38.3%; `CC(C)c1noc(-c2ccc(NCCCC3CCOC3)nc2)n1` (stereo not given): 43.9%. Then `C=c1ncsc1=C1NN=C(C2CCCN2C(=O)CCn2ccc(C)n2)O1` (stereo not given), with 21.95%. Next, `O=C(c1cscn1)N1CC[C@H]2C[C@H](c3nnc(C4CC4)o3)O[C@@H]2C1`: 30.3%; `CN(C)S(=O)(=O)N1C[C@H]2CCC[C@@]2(COCC2CCOCC2)C1`: 40.8%; `c1cnnc(N2CCCC2CNc2cnc3ccccc3n2)c1` (stereo not given): 7.08%. `Fc1ccc(F)c(CN2CCC(c3n[nH]c4ncccc34)CC2)c1`: the INHIBITION was -10.5%. Next, `CN(C)S(=O)(=O)N1C[C@@H](OCc2ccccn2)[C@H]2OCCC[C@H]21`: 56.1%. In the case of `Cc1nc(C)c2c(n1)CCN(C(=O)CC1CC1)CC2`, the INHIBITION was found to be 19.9%. With `CCOC(=O)C(C)Nc1cccc(COCc2ccco2)c1` (stereo not given), the INHIBITION was 12.1%. As for `CCCc1nc(C(=O)N2CCn3nc(C(=O)OC)cc3C2)cs1`, the INHIBITION is given as 9.16%. With `Cc1ccn(CCC(=O)NC(C)Cc2ccco2)n1` (stereo not given), the INHIBITION stood at 24.5%. Then `CC1=N[C@@]2(CC[C@@H]3CN(Cc4ccccc4F)C[C@@H]32)C(=O)N1CC1CC1`, with 20.1%; and `Cc1cccc(C2(C(=O)NS(=O)(=O)c3cnn(C)c3)CCCC2)c1`, with 53.5%; and `CC(C)(O)c1cn(C2CCN(C(=O)CCc3ccncc3)CC2)nn1`, with 23.9%. As to `Cc1nc(C)n(CC2CCCCN2Cc2nc(-c3ccco3)no2)n1` (stereo not given), the INHIBITION is on record as -12.915%.

With `CN(C)C(=O)C1(Oc2ccc(Cl)cc2)CCNCC1`, the INHIBITION is on record as 1.79%. Then `CN1CCN(C2COC3(CCN(Cc4cccs4)CC3)C2)CC1` (stereo not given), with 1.94%; and `Cc1cc(CNC(=O)NCc2ccccc2N2CCOCC2)no1`, with 52.4%; and `Cc1ccn(-c2ccccc2NCc2ncc[nH]2)n1`, with 7.9%. In the case of `COC(=O)[C@@H](NC(=O)c1snnc1-c1ccc(OC)cc1)C(C)C`, the INHIBITION is on record as 24.7%. Turning to `FC(F)(F)c1ccc2nc([C@H]3CCN(C4CCC4)C3)[nH]c2c1`, the INHIBITION is 39.2%.

Regarding `COc1ccc(CNC(=O)NCCc2nc(C)c(C)s2)cn1`, the INHIBITION is 31.2%. Turning to `CC(C)Nc1nc2c(c(NC3CC3)n1)CN(C(=O)c1ccncc1)CC2`, the INHIBITION turned out to be 5.36%. Then `O=C(CCNc1ncccn1)Nc1ccc(Cn2cncn2)cc1`, with -4.56%; and `Cc1cc(-c2cnc(N3CCOCC3)nc2-c2cccnc2C)on1`, with -2.11%; and `COCCNC(=O)CN(C)C(C)c1nc(C)no1` (stereo not given), with 58.5%.

On to `Cc1cc(F)c(C(C(=O)O)N2CCN(Cc3ccccn3)CC2)cc1Cl` (stereo not given), for which the INHIBITION was 66.6%. Then `Cc1nn(C)c(C)c1CN(C)CC1(O)CCCN(C)C1` (stereo not given), with 5.18%; and `Cc1nc(-c2ccsc2)ccc1C(=O)NCCC(=O)N1CCCC1`, with 49.6%. Next, `COc1ccc(F)cc1-c1ccccc1CC1(C(=O)O)CCOCC1`: 26.7%; `O=C(O)CNc1cc(-c2nccnc2N2CCCC2)c2cc[nH]c2n1`: 51.8%; `CN(C)C(=O)C1(c2cnccn2)CCCN1C(=O)Cc1ccccc1` (stereo not given): 28.475%. Consider `COCCN1CCCn2c(nc(CNS(C)(=O)=O)cc2=O)C1`, for which the INHIBITION amounted to 25.8%. Next, `CC1CCc2n[nH]c(C(=O)N3CCc4c(nc(N(C)C)[nH]c4=O)C3)c2C1` (stereo not given): 16.3%; `NC(=O)c1c[nH]nc1NCc1ccc2c(c1)OCO2`: 4.35%. For `O=C1[C@@H]2CCN(C3CCOCC3)C[C@@H]2OCCN1Cc1cccnc1`, the INHIBITION is -8.54%. Then `COc1cc(-c2nc(C3CC3)nn2-c2ccnc(C)c2)nc(OC)n1`, with -10.2%.
